The text below walks through data of PubChem BioAssay (NCATS).

“And” between values parts separate entries of the source, which are not always exact repeats. Equal entries are not always repeated. Records with an inconclusive call do not appear. Values without a mark were called inactive. The source made the active and inactive calls. The call rests on the fitted dose curve; in most records, active means well fitted inhibition curve with a large enough effect; inconclusive means small, poorly fitted or top-dose-only effect; inactive means flat fitted curve, though single readings scatter.

In one assay the test system is CRL-7250. The experiment in a line: Cytotoxic Profiling of Annotated Libraries Using Quantitative High-Throughput Screening (AID 1296008). The conditions noted are these: Five cell lines viability, CellTiter-Glo ATP luminescence, 48-72 h; max response: stronger effect = lower value. The method, boiled down: (§1)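 Cytotoxicity was measured as CellTiter-Glo ATP luminescence, read after 10 min at room temperature. Compound treatment of the cells lasted 48 or 72 hr at 37 degrees Celsius in a qHTS format.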

The subject of a further assay is HEK293. The description is as above. Conditions: Five cell lines viability, CellTiter-Glo ATP luminescence, 48-72 h; max response: stronger effect = lower value. Summed up:
as §1
Background: In ATP-based viability assays light output follows the ATP content of the culture.

Assay [1] has as its system HaCat. The assay is described as above. The conditions noted are these: Five cell lines viability, CellTiter-Glo ATP luminescence, 48-72 h; max response: stronger effect = lower value. The method, boiled down:
as §1

A further assay has as its system KB-3-1. Described as above. The conditions noted are these: Five cell lines viability, CellTiter-Glo ATP luminescence, 48-72 h; max response: stronger effect = lower value. The method, boiled down:
as §1

The test system of the next assay is NIH3T3. The assay is described as above. The conditions noted are these: Five cell lines viability, CellTiter-Glo ATP luminescence, 48-72 h; max response: stronger effect = lower value. Summed up: as §1
Another assay has as its system MCC-13. Briefly: qHTS assay to identify novel small-molecules to repurpose for Merkel cell carcinoma treatment (AID 1296009). The conditions noted are these: MCC and control cell lines, CellTiter-Glo viability, 72 h; series mostly up to 46 µM. The method, boiled down:
(§2)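 Cell viability measured by CellTiter-Glo following 72 hr compound treatment at 37 degree celsius, with NPC and MIPE libraries tested in 8- and 11-point concentration series.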

The test system of a further assay is MCC-26. The description is as above. Conditions: MCC and control cell lines, CellTiter-Glo viability, 72 h; series mostly up to 46 µM. Summed up:
as §2

The test system of a further assay is MKL-1. The description is as above. Conditions: MCC and control cell lines, CellTiter-Glo viability, 72 h; series mostly up to 46 µM. The method, boiled down:
as §2

For a further assay, the system named is HEK293T. Described as above. Conditions: MCC and control cell lines, CellTiter-Glo viability, 72 h; at 44.8 µM (top of the series) unless noted. The method, boiled down:
as §2

In assay [2] the test system is HACAT. The assay is described as above. Conditions: MCC and control cell lines, CellTiter-Glo viability, 72 h; at 44.8 µM (top of the series) unless noted. Summed up:
as §2
Further: nearly all actives have a fitted effect of over 60% in size.
On the % scale 0 is the no-effect control and ±100 the full control effect; potency means the concentration at half of the fitted maximal effect.

In the case of `O=C1OC2(c3ccc(O)cc3Oc3cc(O)ccc32)c2ccccc21`, the max response was -1.47% in the assay with CRL-7250; -1.16% in the assay with HEK293; -26.2% with HaCat [1]; -10.5% in the assay with KB-3-1; -4.38% in the assay on NIH3T3. In addition, the Potency entry in the assay with MCC-13, in the assay on MCC-26 and in the assay on MKL-1 was “inactive” throughout.

On to `C=CCc1ccc(O)c(OC)c1`, for which the result with CRL-7250, with HEK293 and in the assay on HEK293T was inactive. The max response with HaCat [1] is -0.0642%; in the assay with KB-3-1 it was 3.55%; with NIH3T3 it was 3.27%. Besides, the Potency entry in the assay on MCC-13, in the assay on MCC-26 and with MKL-1 was “inactive” throughout.

As to `CC(C)(C(=O)c1cccnc1)c1cccnc1`, the results for the max response in the assay with CRL-7250, in the assay on HaCat [1] and in the assay with KB-3-1 were -2.01%, 3.03% and 11%, respectively. Further, the outcome in the assay with HEK293, in the assay with NIH3T3 and in the assay with HEK293T was inactive. Besides, the Potency entry with MCC-13, in the assay with MCC-26 and in the assay on MKL-1 was “inactive” in each case.

For `CC1(C)O[C@@H]2C[C@H]3[C@@H]4C[C@H](F)C5=CC(=O)CC[C@]5(C)[C@H]4[C@@H](O)C[C@]3(C)[C@]2(C(=O)CO)O1`, the max response in the assay on CRL-7250 was 2.33%; in the assay on HaCat [1] it was -7.7%; in the assay on KB-3-1 it was 28%; with NIH3T3, 0.0351%. The outcome in the assay on HEK293 and with HEK293T was inactive. In addition, the Potency result in the assay with MCC-13, in the assay on MCC-26 and with MKL-1 was “inactive” each time.

Take `Oc1cc(O)c2c(c1)O[C@H](c1ccc(O)c(O)c1)[C@H](O)C2`: the max response in the assay on CRL-7250 was -5.79%; in the assay on HaCat [1] it was 4.8%; with KB-3-1, -0.959%; with NIH3T3, -0.255%. The compound was classed as inactive in the assay with HEK293 and with HEK293T. In addition, the Potency result in the assay on MCC-13, in the assay on MCC-26 and with MKL-1 was “inactive” each time.

For the compound `Cc1ccccc1C(=O)Nc1ccc(C(=O)N2CCCC(N(C)C)c3ccccc32)cc1` (centres undefined), the Potency in the assay with CRL-7250 is 23.7 µM (active); in the assay on HEK293 it was 3.35 µM (active) and 5.8 µM (active); in the assay on KB-3-1, 7.31 µM (active); in the assay with NIH3T3 it was 9.44 µM (active). Besides, the Potency entry in the assay on MCC-13, in the assay with MCC-26 and with MKL-1 was “inactive” each time.

As to `CCCCC(=O)O[C@]1(C(=O)CO)CC[C@H]2[C@@H]3CCC4=CC(=O)CC[C@]4(C)[C@H]3[C@@H](O)C[C@@]21C`, the result in the assay with CRL-7250, in the assay with HaCat [1] and with HACAT [2] was inactive. Also, the max response with HEK293 was 3.34%; in the assay on KB-3-1, -2.52%; with NIH3T3, 1.69%. In addition, the Potency result with MCC-13, in the assay on MCC-26 and in the assay on MKL-1 was “inactive” each time.

With `CCC(=O)c1c(O)cc(O)cc1O`, the max response with CRL-7250 is 1.93%; in the assay with HaCat [1] it was 3.62%; with KB-3-1, -16.9%; in the assay on NIH3T3, 0.801%. For the same compound, the outcome with HEK293 and with HEK293T was inactive. The Potency entry in the assay with MCC-13, with MCC-26 and in the assay with MKL-1 was “inactive” each time.

On to `CCCCCCCCCCCCCCCCCC(=O)OCC(O)CO` (centres undefined), for which the compound was classed as inactive in the assay with CRL-7250. Further, the max response in the assay on HEK293 was -6.82%; in the assay with HaCat [1] it was 4.32%; in the assay with KB-3-1 it was -3.37%; in the assay on NIH3T3 it was 1.82%. Besides, the Potency result with MCC-13, in the assay with MCC-26 and in the assay with MKL-1 was “inactive” in each case.

In the case of `CCCC(=O)O[C@]1(C(=O)CO)CC[C@H]2[C@@H]3CCC4=CC(=O)CC[C@]4(C)[C@H]3[C@@H](O)C[C@@]21C`, the max response was -24.4% in the assay with CRL-7250, -4.75% in the assay with HaCat [1], 1.39% in the assay with KB-3-1 and -4.28% in the assay with NIH3T3. The compound was called inactive in the assay on HEK293 and with HEK293T. For the same compound, the Potency result in the assay on MCC-13, in the assay on MCC-26 and in the assay with MKL-1 was “inactive” in each case.

For `CCOC(=O)[C@H](CCc1ccccc1)N[C@@H](C)C(=O)N1Cc2ccccc2C[C@H]1C(=O)O`, the results for the max response in the assay with CRL-7250, in the assay on KB-3-1 and in the assay with NIH3T3 were -9.56%, 21.9% and -19.6%, respectively. In addition, the outcome with HaCat [1] and in the assay on HACAT [2] was inactive. For the same compound, the Potency result in the assay with MCC-13 is “inactive”.

For `C[C@H]1C[C@H]2[C@@H]3CCC4=CC(=O)C=C[C@]4(C)[C@@]3(Cl)[C@@H](O)C[C@]2(C)[C@@]1(O)C(=O)CO`, the compound was classed as inactive in the assay with CRL-7250. Moreover, the max response in the assay with HaCat [1] was -6.93%; in the assay on KB-3-1, 6.92%; in the assay on NIH3T3, -12.3%. In addition, the Potency entry with MCC-13, in the assay on MCC-26 and in the assay with MKL-1 was “inactive” throughout.

For the compound `CC(=O)N/N=C/c1ccc([N+](=O)[O-])o1`, the max response was -0.507% in the assay with CRL-7250 and -2.33% in the assay on KB-3-1. For the same compound, the outcome in the assay with HaCat [1] and in the assay on HACAT [2] was inactive. Besides, in the assay with MCC-26, the Potency result is “inactive”.

Take `COc1cc2c(cc1OC)[C@@H]1CC(=O)[C@@H](CC(C)C)CN1CC2`: the results for the max response in the assay on CRL-7250, in the assay with HaCat [1] and in the assay with KB-3-1 were -4.44%, -0.956% and 20.8%, respectively. The result in the assay with NIH3T3 was inactive. The Potency entry with MCC-13, with MCC-26 and in the assay on MKL-1 was “inactive” each time.

In the case of `Cc1ccc(O)c2ncccc12`, the max response with CRL-7250 is -10.3%; with HaCat [1], 2.26%; with KB-3-1, -5.97%. For the same compound, in the assay on MKL-1, the Potency is 15 µM (active).

`CC1(C)O[C@@H]2C[C@H]3[C@@H]4CCC5=CC(=O)CC[C@]5(C)[C@@]4(F)[C@@H](O)C[C@]3(C)[C@]2(C(=O)CCl)O1`: the max response is 2.38% in the assay on CRL-7250, 33.4% with KB-3-1 and -10.1% in the assay with NIH3T3. The outcome with HaCat [1] and in the assay on HACAT [2] was inactive. Besides, the Potency result in the assay with MCC-13, in the assay on MCC-26 and in the assay on MKL-1 was “inactive” in each case.

With `CN(C/C=C/c1ccccc1)Cc1cccc2ccccc12`, the Potency was 26.6 µM (active) with CRL-7250 and 21.1 µM (active) in the assay with HaCat [1]. Moreover, the max response in the assay with KB-3-1 is 4.5%. For the same compound, the Potency entry in the assay with MCC-13, in the assay on MCC-26 and with MKL-1 was “inactive” throughout.

`COc1ccc(CN2CCN(C(c3ccc(F)cc3)c3ccc(F)cc3)CC2)c(OC)c1OC`: the result in the assay with CRL-7250, in the assay on HaCat [1] and with HACAT [2] was inactive. Further, the max response in the assay on HaCat [1] is -19.9%; in the assay on KB-3-1 it was 6.7%; in the assay with NIH3T3 it was 1.96% and 2.43%. Also, the Potency result in the assay with MCC-13 and in the assay with MCC-26 was “inactive” throughout.

Consider `Oc1ccc(Cl)c2cccnc12`, for which the result with CRL-7250, with HaCat [1] and in the assay with HACAT [2] was inactive. Further, in the assay with KB-3-1, the max response was -11.9%.

As to `CCCCCCC[N+](CC)(CC)CCCCc1ccc(Cl)cc1`, the Potency was 7.5 µM (active) in the assay on CRL-7250, 6.68 µM (active) with HEK293 and 0.596 µM (active) with MKL-1. In addition, in the assay on KB-3-1, the max response was -16.1%. In addition, the Potency result in the assay on MCC-13 and in the assay with MCC-26 was “inactive” throughout.

On to `C=C(CC)C(=O)c1ccc(OCC(=O)O)c(Cl)c1Cl`, for which the max response was -16.5% in the assay on CRL-7250, -11.5% with HaCat [1], -0.176% in the assay on KB-3-1 and -16.2% with NIH3T3. In the assay on MCC-26, the Potency result is “inactive”. Besides, in the assay with MKL-1, the Potency was 8.41 µM (active).

For the compound `COc1cc2c(cc1OC)C(C(C(=O)N(CCc1ccc(OC)c(OC)c1OC)CCc1ccc(OC)c(OC)c1OC)c1ccccc1)=NCC2` (centres undefined), the max response was -6.63% in the assay on CRL-7250, 28% in the assay with KB-3-1 and 0.673% in the assay on NIH3T3. Further, the outcome in the assay on HaCat [1] and in the assay with HACAT [2] was inactive. Besides, the Potency entry in the assay on MCC-13 and in the assay with MCC-26 was “inactive” throughout.

As to `CN(C)CCCOc1nn(Cc2ccccc2)c2ccccc12`, the max response in the assay with CRL-7250 was 1.45%; in the assay with HaCat [1] it was 3.55%; with KB-3-1, -14.4% and -24.2%. Besides, the Potency entry in the assay with MCC-13, in the assay on MCC-26 and in the assay on MKL-1 was “inactive” throughout.

In the case of `O=C(CCCN1CCC(O)(c2ccc(Br)cc2)CC1)c1ccc(F)cc1`, the max response in the assay with CRL-7250 is 2.7%; with HaCat [1] it was -2.82%; with KB-3-1, 3.87%. The Potency entry in the assay on MCC-26 and in the assay on MKL-1 was “inactive” in each case.

For the compound `CCCCOc1ccc(OCCCN2CCOCC2)cc1`, the results for the max response with CRL-7250, with HaCat [1] and in the assay on KB-3-1 were 2.95%, -3.82% and 3.23%, respectively. Further, the Potency result with MCC-13, in the assay on MCC-26 and in the assay with MKL-1 was “inactive” each time.

As to `O=C1[C@H]2CCCC[C@H]2C(=O)N1CCCCN1CCN(c2nsc3ccccc23)CC1`, the result with CRL-7250 was inactive. The max response with HaCat [1] was -5.6%; in the assay on KB-3-1, 2.4%; with NIH3T3 it was 2.44%. The Potency result in the assay on MCC-13, in the assay on MCC-26 and in the assay on MKL-1 was “inactive” in each case.
